Screen size: about 190,000 compounds; about 810 (0.43%) were called active. What follows is part of a selection rich in actives, with near analogues and random picks from the rest. A number with no mark means an inactive call. No stated cut-off is given here; in the data, active means inhibition above about 50%; inactive means the rest.
The molecules below were run against Mannose-6-phosphate isomerase (Homo sapiens) (UniProt P34949) (assay: inhibitors of human PMI, primary screen, biochemical, fluorescence intensity, coupled assay (AID 1209;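 further: plate controls were DMSO vehicle for no effect and wells lacking substrate for full effect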)). Conditions: purified PMI enzyme, at 20 µM, stronger effect = higher value.
Sequence of Mannose-6-phosphate isomerase (Homo sapiens) (P34949 whole entry, looked up): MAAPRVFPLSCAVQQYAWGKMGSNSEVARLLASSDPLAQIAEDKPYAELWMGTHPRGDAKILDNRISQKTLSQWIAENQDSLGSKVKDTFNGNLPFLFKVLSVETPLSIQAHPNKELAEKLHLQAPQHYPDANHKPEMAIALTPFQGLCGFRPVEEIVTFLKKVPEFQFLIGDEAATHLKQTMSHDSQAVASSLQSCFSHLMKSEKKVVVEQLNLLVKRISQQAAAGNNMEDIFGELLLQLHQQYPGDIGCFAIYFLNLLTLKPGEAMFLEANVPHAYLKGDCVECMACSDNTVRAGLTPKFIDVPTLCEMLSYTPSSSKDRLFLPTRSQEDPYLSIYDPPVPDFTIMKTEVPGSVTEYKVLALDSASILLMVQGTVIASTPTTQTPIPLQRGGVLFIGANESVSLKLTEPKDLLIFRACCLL

Compound	inhibition
CC(C)CCOc1ccc(C(=O)C[N+]2(C)CCOCC2)cc1	81.8% (active)
CCCCCC(=O)Nc1ccc2ccccc2c1	16.7%
S=c1[nH]c2ccc(Cl)cc2[nH]1	50.2% (active)
CN(C)CCN(Cc1cc2cc3c(cc2[nH]c1=O)OCO3)C(=S)NCc1ccco1	9.6%
CC(=O)Nc1ccc(S(=O)(=O)c2ccc(C)cc2)cc1	10.7%
O=C(COC(=O)c1ccc(Cl)nc1)c1ccc2c(c1)OCCO2	-10.6%
COC(=O)C1=C(C)N(Cc2ccco2)C(=O)/C1=C\c1ccc([N+](=O)[O-])cc1	-16.2%
CCOC(=O)c1cc(-c2ccccc2)sc1NC(=O)c1cc(OC)c(OC)c(OC)c1	13%
CCN(CCn1cccn1)C(=O)c1cc(COc2c(F)cccc2F)on1	5.3%
CCOC(=O)N1CCN(C(=O)c2ccc(S(=O)(=O)NCc3ccco3)cc2)CC1	-4.2%
CC1=CC(C)(C)Nc2ccc(OC(=O)CN3C(=O)CCC3=O)cc21	22%
CC1CCCN(Cc2c(O)ccc3c(=O)c(-c4nc5ccccc5s4)c(N)oc23)C1 (stereo not drawn)	6.9%
Cc1[nH]n(-c2ccccc2)c(=O)c1C=Nc1ccc(S(=O)(=O)N(C)C)cc1	-3.8%
O=C1CCc2cc(S(=O)(=O)N3CCN(c4ccccc4F)CC3)ccc2N1	6%
O=C(COc1cccc2cccnc12)Nc1ccccc1	-7.8%
CC(C(=O)Nc1ncccn1)(c1ccccc1)c1ccccc1	0.1%
CCOC(=O)c1nn(-c2ccc(OC)cc2)c(=O)c2c(N)scc12	46.8%
c1ccc(-c2ccc(C3=Nn4c(Cn5nnc6ccccc65)nnc4SC3)cc2)cc1	50.3% (active)
O=C1OC(Nc2ncccn2)c2ccccc21 (stereo not drawn)	4.9%
Cc1cc(C)c(Nc2cc(S(=O)(=O)O)c(N)c3c2C(=O)c2ccccc2C3=O)c(C)c1	91.5% (active)
O=C1COc2ccc(C(=O)/C=C/c3ccccc3)cc2N1	7.8%

Compound	inhibition
CC1=NN(c2ccccc2)C(=O)/C1=C/C=C/C=C/N(C)C	50.1% (active)
Cc1ccccc1N=Cc1cccc(O)c1O	74.1% (active)
CCOC(=O)N1CCC(Nc2c(N3CCN(c4cccc(C(F)(F)F)c4)CC3)c(=O)c2=O)CC1	-9.4%
Cc1nnc(N/N=C/c2ccc(-c3ccc(Br)cc3)o2)n1N	-11.5%
C/C(=C\C(=O)OCC(=O)NCc1ccccc1)C(=O)OCC(=O)NCc1ccccc1	6%
CC(C)C(NC(=O)c1ccco1)C(=O)NCC(c1ccco1)N(C)C (stereo not drawn)	-3.6%
CCN(c1ccccc1)S(=O)(=O)c1ccc(OC)c(NC(=O)CNC)c1	7.5%
COc1ccc(-c2cc(C(=O)Nc3cc(S(=O)(=O)N4CCOCC4)ccc3N3CCOCC3)c3ccccc3n2)cc1	-22.7%
O=C1NCCCC2c3cc(O)c4ccccc4c3OC12N1CCCCC1 (stereo not drawn)	21%
COc1ccc(-c2noc(CN(C(=O)C(C)(C)C)C(C)C)n2)cc1	15.9%
CCC(=O)NC(=S)Nc1ccc(NC(=O)COc2ccc(Cl)cc2Cl)cc1	5.1%
COc1cccc(NC(=O)c2cccnc2)c1	8.6%
Cc1ccccc1NC(=O)C1c2cccc[n+]2CC(=O)N1c1c(C)cccc1C (stereo not drawn)	91.6% (active)
C=CCn1c(SC/C=C/c2ccccc2)nnc1-c1sc(N)nc1C	13.7%
COc1ccccc1-c1nnc(NC(=O)C(C)Sc2nncn2C)s1 (stereo not drawn)	-2.1%
COc1ccc(C(O)c2nccn2Cc2ccccc2)cc1OC (stereo not drawn)	9.1%
COc1ccc(Cn2c(C)c(C)c(C#N)c2NC(=O)Nc2cccc(C)c2)cc1	-1.9%
Cc1cc(N/N=C\c2ccccc2)nc(-c2ccccc2O)n1	17.7%
COc1ccc2nc(NC(=O)CNS(=O)(=O)c3cccs3)sc2c1	1.5%
COc1ccc(/C=N/NC(=O)c2ccc(N)cc2)cc1Cn1cc([N+](=O)[O-])cn1	2.9%
O=c1oc2c(CN3CCOCC3)c(O)ccc2c2ccccc12	7.2%

Compound	inhibition
COc1ccccc1NC(=O)CCN1CCCCCC1	-1.2%
COc1cc(/C=C/C(=O)OCC(=O)Nc2cc(C(F)(F)F)ccc2N2CCOCC2)ccc1O	13%
CN(C)c1ccc(C(=O)OCc2ccccc2)cc1	16%
Cc1cc(C)nc(NC(=O)c2csnn2)c1	-0.9%
CC(C)(C)NC(=O)NC(=O)COC(=O)Cc1coc2ccc3ccccc3c12	25.3%
CCN(CC)c1ccc2c(C)c(Cl)c(=O)oc2c1	-1.5%
COC(=O)Cc1cn(-c2ncc(C(F)(F)F)cc2Cl)c2ccccc12	1.6%
CCOc1ccc(NC(=S)Nc2cccnc2)cc1	27.8%
Brc1cccc(-c2n[nH]c(-c3ccccc3)n2)c1	18.9%
CC(=O)SC(C[N+](=O)[O-])c1cn(C(C)=O)c2ccccc12 (stereo not drawn)	63.1% (active)
O=C(NC1CCCCC1)C(c1ccc(O)c(O)c1)N(C(=O)Cn1nnc2ccccc21)c1cccc(O)c1 (stereo not drawn)	47.5%
Cc1cc(C)c2sc(N(CCCN(C)C)C(=O)COc3ccc(Cl)cc3)nc2c1	50.2% (active)
Cc1cc2ccccc2n1CCNC(=O)c1ccccc1	-10.2%
Cc1c(Nc2cc(N3CCOCC3)c3nonc3c2[N+](=O)[O-])c(=O)n(-c2ccccc2)n1C	19.4%
CC(=O)Nc1nc(NC(=O)/C=C/c2ccccc2)n(-c2ccccc2)n1	-31.3%
CCN(CC)c1ccc(NC(=O)/C=C/c2cc(Br)ccc2OC)cc1	6.9%
CCOC(=O)C1CCN(CC(O)COCc2cccs2)CC1 (stereo not drawn)	-1.6%
CCc1ccc2c(c1)CCCN2C(=O)c1ccccc1C(=O)O	0.4%
CCN1CCN(S(=O)(=O)Cc2ccccc2)CC1	-0.2%
Nc1ccc2nc[nH]c2c1	-17.5%
C=C(C)CN(CC)c1nc(N)c2c(N)nc3c(c2c1C#N)CC(=O)N3C12CC3CC(CC(C3)C1)C2	2.4%

Source: PubChem BioAssay AID1209 (Sanford-Burnham Center for Chemical Genomics, 2008)
